Screening data deposited in PubChem BioAssay by National Center for Advancing Translational Sciences (NCATS).
Most compounds without a hit are left out; they make up all but 5.8% or so of the library.
PINK1 modulator: PINK1 expression modulation. AID 624263. Potency, µM (titrated, usually from 76.6 µM), for the others: top-dose activation (PINK1 increase), usual class: activators. 410,000 compounds, 0.2% hits. PINK1 immunofluorescence, high-content cytometry, 24 h; active = well fitted activation curve with a large enough effect; inconclusive = small, poorly fitted or top-dose-only effect; cell line not stated here; also: % of control where 0% means no effect; nearly all actives have a fitted effect of over 65% in size
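Measures PINK1 amount and localization on or inside mitochondria by immunofluorescence. Stable cells get compounds at 5 concentrations for 24 hours before fixation and staining; CCCP controls included.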
MCF10A rereplic: inducers of DNA re-replication in MCF 10A breast cells; 350,000 compounds, 2.9% hits; Potency, µM (top dose mostly 46.1 µM), for the others: top-dose activity, positive = re-replication, usual class: activators; MCF 10A DNA re-replication, Hoechst nuclear intensity, 48 h; also: % of control where 0% means no effect; nearly all actives have a fitted effect of over 50% in size
SW480 rereplic: inducers of DNA re-replication in SW480 colon cancer cells. AID 624297. SW480 DNA re-replication, Hoechst DNA content imaging, 48 h. Potency, µM (highest dose often 46.1 µM), for inactives: at the top dose re-replication activation, most hits filed as activators. 340,000 compounds, 1.8% hits; also: % of control where 0% means no effect; nearly all actives have a fitted effect of over 55% in size
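Quantitative HTS format with DMSO vehicle controls; 48 hr drug incubation at 37 C, then 40 min Hoechst staining and scanning imager measurement at 405 nm excitation.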
KB-3-1 cytotox: KB-3-1 parental cell cytotoxicity; Potency, µM (series often up to 46.1 µM), actives largely listed as cytotoxic; KB-3-1 viability, CellTiter-Glo ATP luminescence, 72 h; 400,000 compounds, 1.4% hits; also: % is scaled to controls: 0 for no effect and ±100 for the full control effect; nearly all actives have a fitted effect of over 60% in size
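72 h, 37 °C compound treatment of KB-3-1 parental cells; CellTiter-Glo added, 10 min, luminescence read. Data corrected against DMSO-only plates and normalized before curve fitting.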
KB-V1 MDR tox: KB-V1 MDR subline cytotoxicity | KB-V1 MDR cells viability, CellTiter-Glo, 72 h | Potency, µM (highest dose often 46.1 µM), usual class: cytotoxic | 400,000 compounds, 3.4% hits; also: % is scaled to controls: 0 for no effect and ±100 for the full control effect; nearly all actives have a fitted effect of over 60% in size
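Readout: CellTiter-Glo luminescence, 10 min after addition. Cells: KB-V1 MDR subline, 72 h at 37 degrees C with compound. Analysis: corrected, normalized data fitted to concentration-effect curves.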
ALOX12 inh: blocks human arachidonate 12S-lipoxygenase | P18054 | purified 12hLO, xylenol orange hydroperoxide absorbance | Potency, µM (highest dose often 108 µM), for the others: at the top dose activity change, negative = inhibition, hits mostly inhibitors | 580,000 compounds, 1.1% hits | AID 1671190; also: % is scaled to controls: 0 for no effect and ±100 for the full control effect
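Hydroperoxide product was detected by ferrous iron/xylenol orange as the 573 to 405 nm absorbance ratio. Arachidonic acid at 40 uM (final) was turned over for 30 min at room temperature by 150 nM human 12hLO, pH 7.0 Hepes buffer, after 15 min compound preincubation.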
Starred values were filed as active, the others as inactive; i = inactive; ? = inconclusive; . = no result shown; [ ] = remark or other dose. Unless noted, calls follow the shape of the dose curve; as a rule, active = well fitted curve in the direction sought with a large enough effect; inconclusive = small, poorly fitted or top-dose-only effect, or another doubt; inactive = no such curve, though single readings can be large; an effect the other way counts as inactive or inconclusive. Potency is read from the fitted curve at half-maximal effect.

SMILES	PINK1 modulator	MCF10A rereplic	SW480 rereplic	KB-3-1 cytotox	KB-V1 MDR tox	ALOX12 inh
Oc1ccc(/C=N/Nc2ccnc3cc(Cl)ccc23)c(O)c1O	1%	-23%	?	i	i	?
CC1(C(=O)NCc2ccccc2)Cc2c(-c3ccc(C(N)=O)cc3)ccnc2O1 (stereo unspecified)	4%	.	.	8.2µM*	i	-3%
Cc1cc(C)n(-c2nc3cc(Cl)ccc3nc2NCc2ccncc2)n1	.	.	.	.	.	-17%
COC(=O)C1=C(C)N(Cc2ccccc2)C(=S)N[C@H]1c1cccc(C(F)(F)F)c1	17%	-13%	14%	?	i	?
Cc1ccc(C(=O)Nc2cccc(S(=O)(=O)N(C)c3ccccc3)c2)o1	4%	7%	-1%	i	16µM*	-15%
CCOC(=O)c1cc([N+](=O)[O-])cc([N+](=O)[O-])c1Sc1ncnc2nc[nH]c12	-4%	?	12µM*	?	?	-25%
COc1cccc(C=NNC(=O)c2ccncc2)c1O	-1%	?	?	21µM*	i	7%
CC(C)C[C@@H](NC(=O)[C@@H](Cc1ccccc1)NC(=O)c1cnccn1)B(O)O	.	57%	0.0042µM*	.	.	.
O=C(C[n+]1cccc(NC(=O)c2ccccc2)c1)c1ccc(NC(=O)c2ccccc2)cc1	-3%	-3%	-2%	?	i	18%
Cc1cccc(-c2c3c(=O)n(C)c(=O)n(C)c3cn2C(C)(C)C)c1	0%[38.3 µM]	-4%	0%	i	i	-25%
CCOc1ccc(CN2CC[C@@](C)(O)[C@H](N3CCCC3)C2)cc1	.	.	.	.	.	69%
COc1ccc(CNC(=O)C2CCN(S(=O)(=O)c3ccc4nc5c(c(C(=O)O)c4c3)CCCC5)CC2)cc1	-1%	.	.	i	i	?
Cc1ccc(C(=O)Nc2ccccc2-c2nc(Cc3ccccc3)no2)cn1	.	.	.	.	.	8%
COc1ccc(NC(=O)CN(C)C(C)C(=O)N2CCCCC2)cc1 (stereo unspecified)	0%[38.3 µM]	-4%	-6%	i	12µM*	?
Oc1ccc(-c2nc(C3CC3)nc3c2CCN(Cc2ccccc2C(F)(F)F)CC3)cc1	.	.	.	.	.	4%
CC(=O)C1=C(C)NC(SCC(N)=O)=C(C#N)C1c1cccnc1 (stereo unspecified)	2%[38.3 µM]	21µM*	-2%	i	i	-6%
CCN(CCO)c1ccc(Nc2cc(-c3ccc(-c4ccccc4)cc3)ncn2)cc1	0%	.	.	i	i	11µM*
CC(=O)Oc1ccc2c(C)c(CC(=O)Nc3ncc(C)s3)c(=O)oc2c1	.	.	.	.	.	1%
CC(CC(=O)Nc1cnc2ccccc2c1)c1ccccc1 (stereo unspecified)	.	.	.	.	.	16%
